In the library only some 2.1% were active in any assay of this set; here they are far more common.
MazEF act: activators of E. coli MazEF toxin-antitoxin RNase, primary screen, biochemical, fluorescence, uHTS; Endoribonuclease toxin MazF (Escherichia coli (strain K12)), P0AE70; FAM/BHQ RNA-DNA oligo cleavage fluorescence, 5 h; activation, % at 20 µM; hit rate 0.32% among 350,000; AID 504720, 2011; in the data active = activation above about 50%
Target sequence (P0AE70 whole entry, looked up): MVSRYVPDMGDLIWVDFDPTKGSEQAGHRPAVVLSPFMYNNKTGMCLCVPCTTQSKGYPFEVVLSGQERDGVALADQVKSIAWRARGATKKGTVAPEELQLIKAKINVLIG
PrPC TRFRET: inhibitors of human cell surface prion protein PrPC, primary screen, cell-based, TR-FRET; Major prion protein (Homo sapiens), P04156; TR-FRET read-out; inhibition, % at 13.8 µM; hit rate 0.43% among 370,000; AID 720596, 2013; in the data active = inhibition above about 24%
DUSP3 inh: VHR1 phosphatase inhibitors, primary screen, biochemical, absorbance, uHTS; hit rate 0.52% among 290,000; recombinant VHR phosphatase, pNPP absorbance; inhibition, % at 13.3 µM; AID 1654, 2009; in the data active = inhibition above about 50%
Target sequence (P51452 whole entry, looked up): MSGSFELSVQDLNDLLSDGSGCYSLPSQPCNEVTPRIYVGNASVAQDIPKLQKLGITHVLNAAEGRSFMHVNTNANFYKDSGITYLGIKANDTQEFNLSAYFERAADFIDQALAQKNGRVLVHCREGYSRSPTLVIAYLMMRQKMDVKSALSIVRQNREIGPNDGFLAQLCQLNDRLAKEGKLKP
PrP UTR inh: inhibition of PrP 5' UTR reporter expression. AID 488862, 2010. inhibition, % (no concentration beside the values). cell-based PrP 5' UTR mRNA reporter, plate reader. hit rate 0.35% among 340,000; in the data active = inhibition above about 52%
BJeLR viability: MLPCN primary cell-based screen for lethality selective to Ras in HRASV12 cells | inhibition, % (concentration not given with the values) | AID 1554, 2009 | BJeLR (HRASV12) viability, CellTiter-Glo ATP luminescence, 48 h | hit rate 0.17% among 300,000; in the data active = inhibition above about 50%
PfHsp40 yeast: rescue of yeast from PfHsp40 toxicity, primary screen, S. cerevisiae, ATP luminescence; hit rate 0.68% among 340,000; S. cerevisiae expressing PfHsp40, growth rescue; growth rescue, % at 12.5 µM; in the data active = growth rescue above about 28%, passing the limit was not always enough;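 note: yeast W303a lacking pdr1 and pdr3 grown in galactose medium; growth measured after three days at 30 °C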
A number is an active result.

Screening Cc1ccccc1NC(=O)CON=C(N)c1ccccc1 returned MazEF act inactive, PrPC TRFRET inactive, PrP UTR inh inactive and PfHsp40 yeast inactive.
c1ccc(CN2CCN(CCN3CCn4c3nc3ccccc34)CC2)cc1 was read as MazEF act inactive, PrPC TRFRET inactive, DUSP3 inh inactive, PrP UTR inh inactive, BJeLR viability inactive and PfHsp40 yeast inactive.
C/C(=N/NC(=O)c1cc(-c2cccc([N+](=O)[O-])c2)n[nH]1)c1ccc(Cl)cc1 was read as MazEF act 56.5, PrPC TRFRET inactive, DUSP3 inh inactive, PrP UTR inh inactive, BJeLR viability inactive and PfHsp40 yeast inactive.
Screening FC(F)(F)c1nnc2c(Sc3ccccc3)nc3ccc(Cl)cc3n12 returned MazEF act inactive, PrPC TRFRET inactive, DUSP3 inh inactive, PrP UTR inh inactive, BJeLR viability 62 and PfHsp40 yeast inactive.
`COC(=O)C1=C(C)N(C)C(C)=C(C(=O)OC)C1c1ccccn1` gave MazEF act 94, PrPC TRFRET inactive, DUSP3 inh inactive, PrP UTR inh inactive, BJeLR viability inactive and PfHsp40 yeast inactive.
COc1ccc2c(c1)C1C=CCC1C(c1cc3c(cc1Br)OCO3)N2 (stereo not drawn) was read as MazEF act inactive, PrPC TRFRET inactive, DUSP3 inh inactive, PrP UTR inh inactive, BJeLR viability inactive and PfHsp40 yeast 68.
CC(C)=CCc1c2c(c3occ(-c4ccc(O)cc4)c(=O)c3c1O)C=CC(C)(C)O2 was read as MazEF act inactive, PrPC TRFRET inactive, DUSP3 inh inactive, PrP UTR inh inactive, BJeLR viability inactive and PfHsp40 yeast 39.
For Cc1cccc(C)c1-n1nnnc1SCC(=O)c1c(N)n(C2CC2)c(=O)[nH]c1=O the results were MazEF act 55, PrPC TRFRET inactive, PrP UTR inh inactive and PfHsp40 yeast inactive.
For CC(C)Oc1ccc(S(=O)(=O)N2CCOCC2)cc1NC(=O)C(C)Oc1ccc(F)cc1 (stereo not drawn) the results were MazEF act inactive, PrPC TRFRET inactive, PrP UTR inh inactive, BJeLR viability inactive and PfHsp40 yeast inactive.
`CCOc1ccc(-n2nc3ccc(NC(=O)c4ccc5c(c4)OCCO5)cc3n2)cc1` gave MazEF act 59, PrPC TRFRET inactive, DUSP3 inh inactive, PrP UTR inh inactive, BJeLR viability inactive and PfHsp40 yeast inactive.
Screening CCN1C(=O)[C@H]2[C@@H](c3ccc(OC)cc3)N3C(=O)CN(CC4CC4)C(=O)[C@@]3(C)[C@H]2C1=O returned MazEF act inactive, PrPC TRFRET inactive, DUSP3 inh inactive, PrP UTR inh inactive, BJeLR viability inactive and PfHsp40 yeast inactive.
`c1ccn(-c2ccc(-c3ccn[nH]3)cc2)c1` gave MazEF act active, PrPC TRFRET inactive, DUSP3 inh inactive, PrP UTR inh inactive, BJeLR viability inactive and PfHsp40 yeast inactive.
Cc1ccc(C(C)C)c(OCC(=O)NNC(=O)Cc2ccc(S(=O)(=O)N3CCOCC3)s2)c1 was read as MazEF act inactive, PrPC TRFRET inactive, PrP UTR inh inactive and PfHsp40 yeast inactive.
`Cc1cccc(Nc2nnc(SCC(=O)NC(=O)CN3CCCC3=O)s2)c1` gave MazEF act inactive, PrPC TRFRET inactive, PrP UTR inh inactive and PfHsp40 yeast inactive.
`COc1ccccc1CCNC(=O)CN1C(=O)c2ccccc2S1(=O)=O` gave MazEF act inactive, PrPC TRFRET inactive, PrP UTR inh inactive, BJeLR viability inactive and PfHsp40 yeast inactive.
`N#Cc1ccc(CN2CCN(C(=O)C3CC(=O)N(c4ccc5c(c4)OCCO5)C3)CC2)cc1` (stereo not drawn) gave MazEF act inactive and PrPC TRFRET inactive.
Nc1ncnc2c1ncn2C1O[C@H](CO)[C@@H](O)[C@@H]1O (stereo partly drawn) was read as MazEF act inactive, PrPC TRFRET inactive, PrP UTR inh inactive and PfHsp40 yeast inactive.
`Cc1ccc(OCCC(=O)OCC(=O)Nc2cc(S(=O)(=O)N(C)C)ccc2C)cc1` gave MazEF act inactive, PrPC TRFRET inactive, DUSP3 inh inactive, PrP UTR inh inactive, BJeLR viability inactive and PfHsp40 yeast 31.8.
`CCN(CC)c1ccc(/C=C2/C(=O)c3ccc(C(=O)O)cc3C2=O)cc1` gave MazEF act 74, PrPC TRFRET inactive, DUSP3 inh inactive, PrP UTR inh inactive and PfHsp40 yeast inactive.
For CC(=O)/C=C(\C)Nc1ccccc1O the results were MazEF act inactive, PrPC TRFRET inactive, DUSP3 inh inactive, PrP UTR inh inactive, BJeLR viability inactive and PfHsp40 yeast 43.3.
`CCC[C@@H](CNC)NC[C@H](Cc1ccccc1)NCCCCc1ccccc1` gave MazEF act inactive, PrPC TRFRET inactive, DUSP3 inh inactive, PrP UTR inh inactive, BJeLR viability inactive and PfHsp40 yeast inactive.
`CCC(=O)NC(c1ccco1)c1cc(Cl)c2cccnc2c1O` (stereo not drawn) gave MazEF act inactive, PrPC TRFRET inactive, DUSP3 inh inactive, PrP UTR inh inactive, BJeLR viability inactive and PfHsp40 yeast 277.5.
Screening Oc1c(C(c2ccccn2)N2CCC(Cc3ccccc3)CC2)cc(Cl)c2cccnc12 (stereo not drawn) returned MazEF act inactive, PrPC TRFRET inactive, DUSP3 inh inactive and BJeLR viability inactive.
Screening CC(=O)Nc1ccc(NC(=O)CCN2C(=O)c3ccccc3C2=O)cc1 returned MazEF act inactive, PrPC TRFRET inactive, DUSP3 inh inactive, PrP UTR inh inactive, BJeLR viability inactive and PfHsp40 yeast inactive.
Screening CCCNC(=O)Cn1c(=O)n(CC(=O)N2CCCCC2)c(=O)c2sccc21 returned MazEF act inactive, PrPC TRFRET inactive, DUSP3 inh 56, PrP UTR inh inactive, BJeLR viability inactive and PfHsp40 yeast inactive.
`CNC[C@@H](CC1CCCCC1)NC[C@H](CC(C)C)NCCc1cccc(C(F)(F)F)c1` gave MazEF act inactive, PrPC TRFRET inactive, DUSP3 inh inactive, PrP UTR inh inactive, BJeLR viability 53.8 and PfHsp40 yeast inactive.
Cc1ccc(CCNS(=O)(=O)c2ccc3c(c2)N(C)CCO3)cc1 was read as MazEF act inactive, PrPC TRFRET inactive, DUSP3 inh inactive, PrP UTR inh inactive, BJeLR viability inactive and PfHsp40 yeast inactive.
For O=C(CN1C(=O)COc2ccccc21)NC1CCCC1 the results were MazEF act inactive, PrPC TRFRET inactive, DUSP3 inh inactive, PrP UTR inh inactive, BJeLR viability inactive and PfHsp40 yeast inactive.
For Cc1cnccc1CN(C)Cc1cn(C)nc1-c1cccc(Cl)c1 the results were MazEF act inactive, PrPC TRFRET inactive, DUSP3 inh inactive, PrP UTR inh inactive, BJeLR viability inactive and PfHsp40 yeast inactive.
`O=C(N[C@@H](Cc1ccccc1)C(=O)N1CCC2CCN(S(=O)(=O)c3ccccc3)CC21)[C@@H]1CCCN1` (stereo partly drawn) gave PrPC TRFRET inactive.
Screening CCOC(=O)c1sc(NC(=O)Cc2c(F)cccc2Cl)nc1C returned MazEF act inactive, PrPC TRFRET inactive, DUSP3 inh inactive, PrP UTR inh inactive, BJeLR viability inactive and PfHsp40 yeast inactive.
COc1ccccc1NC(=O)c1ccc(C)c(S(=O)(=O)N2CCCCC2)c1 was read as MazEF act inactive, PrPC TRFRET inactive, DUSP3 inh 53, PrP UTR inh inactive, BJeLR viability inactive and PfHsp40 yeast inactive.
O=C(O)c1cccc(N/N=C/c2cc(Br)cc(Br)c2O)c1 was read as MazEF act inactive, PrPC TRFRET inactive, DUSP3 inh inactive, PrP UTR inh inactive, BJeLR viability inactive and PfHsp40 yeast inactive.

Source: PubChem BioAssay
